From the supplement of paper PMC9694430 come the findings set out here.
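Note: purified Escherichia coli-expressed rice kinase domain construct.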

The test system of this assay is LOC_OS03G27990-cb004. In words: thermal shift delta Tm vs DMSO control; higher = stronger stabilization (binding). Conditions: 12.5 µM; protein concentration 2 µM. An outline of the steps:
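Rice kinase domain constructs, made in E. coli and purified, were placed in 96-well plates at 2 μM in 19.5 μl of 100 mM potassium phosphate pH 7.5, 150 mM NaCl, 10% glycerol and 5 × SYPRO Orange, with compound in DMSO. A temperature ramp from 25°C to 95°C at 0.05°C/s was used for differential scanning fluorimetry. The melting temperature shift is a triplicate mean compared with DMSO-only protein, derived from Boltzmann fits.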
As to `COc1ccc(CC(=O)Nc2nc3c(s2)CCc2ccccc2-3)cc1OC`, the “thermal shift delta Tm” value is 0.36 °C.
In the case of `CNS(=O)(=O)Nc1nccc(Cc2c(C)c3ccc(Oc4ncccn4)cc3oc2=O)c1F` it was 0.15 °C.
On to `C[C@H](NC(=O)/C(C#N)=C/c1cccc(Br)n1)c1ccccc1`, for which the “thermal shift delta Tm” value is -2.84 °C.
The same measure for `COc1ccc(COc2cc3oc(=O)c4cc(C(C)O)ccc4c3cc2OC)cc1` (configuration not stated) [Palomid 529 (P529)]: 0.35 °C; for `CC(C)(C)Cn1c(N)nc2ccc(-c3[nH]c(C(C)(C)C)nc3-c3ccc(F)cc3)nc21`: 0.28 °C.
With `COc1ccccc1-c1cc(Nc2cccc(CS(N)(=O)=O)c2)ncn1`, the “thermal shift delta Tm” value amounted to 0.57 °C.
In the case of `Cn1cnc(N)c2ncnc1-2` [3-Methyladenine (3-MA)] it was 0.15 °C.
As to `C=CC(=O)N[C@H]1CCOC[C@H]1Nc1ncc2cc(-c3c(Cl)c(OC)cc(OC)c3Cl)ccc2n1`, the “thermal shift delta Tm” value is -0.08 °C.
The same measure for `CCS(=O)(=O)Nc1ccc2c(c1)/C(=C(/Nc1ccc(CN3CCCCC3)cc1)c1ccccc1)C(=O)N2` [Hesperadin]: 2.77 °C; for `Cc1cc(Nc2cc(N3CCN(C)CC3)nc(/C=C/c3ccccc3)n2)n[nH]1` [ENMD-2076 L-(+)-Tartaric acid]: 2.61 °C; for `Cc1ccc(F)c(NC(=O)Nc2ccc(-c3cccc4[nH]nc(N)c34)cc2)c1` [Linifanib (ABT-869)]: 1.2 °C.
In the case of `CO[C@H]1C[C@@H]2CC[C@@H](C)[C@@](O)(O2)C(=O)C(=O)N2CCCC[C@H]2C(=O)O[C@H]([C@H](C)C[C@@H]2CC[C@@H](OCCO)[C@H](OC)C2)CC(=O)[C@H](C)/C=C(\C)[C@@H](O)[C@@H](OC)C(=O)[C@H](C)C[C@H](C)/C=C/C=C/C=C/1C` [Everolimus (RAD001)] it was -0.04 °C.
The same measure for `CCCCCCCCCCCCCCCCn1cc[n+](Cc2ccccc2)c1C`: 0.11 °C.
Turning to `O=C(/C=C/c1ccc(O)c(O)c1)c1ccc(O)cc1O` [Butein], the “thermal shift delta Tm” value was found to be 1.75 °C.
The same measure for `NC(=O)c1ncn([C@@H]2O[C@H](CO)[C@@H](O)[C@H]2O)c1N` [AICAR (Acadesine)]: 0.5 °C.
As for `COCCOc1ccc2c(c1)ncn2-c1ccc2cccc(N3CCC(N)CC3)c2n1`, the “thermal shift delta Tm” value came to 6.71 °C.
In the case of `CCCCCCCCCCCCCCCCCCOP(=O)([O-])OC1CC[N+](C)(C)CC1` [Perifosine (KRX-0401)] it was -2.47 °C; in that of `COc1ccc(-c2ccc3c(N4CCOCC4)nc(N4C[C@@H](C)O[C@@H](C)C4)nc3n2)cc1CO`, 0.02 °C.
The same measure for `Cc1cc(Nc2nc(N[C@@H](C)c3ccc(F)cc3)c(C#N)cc2F)n[nH]1`: 0.57 °C.
The same measure for `O=c1nc(N2CCOCC2)oc2c(-c3cccc4c3sc3ccccc34)cccc12`: -0.35 °C; for `Cn1cc(-c2ccc3nnc(C(F)(F)c4ccc5ncccc5c4)n3n2)cn1`: -0.02 °C; for `Cc1cc(C(C)Nc2ccccc2)c2nc(N3CCOCC3)cc(=O)n2c1` (configuration not stated): 0.21 °C.
With `COc1cc(N2CCC(N(C)C)CC2)ccc1Nc1ncc(Cl)c(Nc2ccccc2P(C)(C)=O)n1`, the “thermal shift delta Tm” value was 2.49 °C.
The same measure for `CC(C)c1cnn2c(NCc3ccccc3)cc(NCCCCCCN)nc12`: 0.14 °C.
The same measure for `Cc1cc([C@@H](C)Nc2ccccc2C(=O)O)c2nc(N3CCOCC3)cc(=O)n2c1`: 0.29 °C.
The same measure for `CC(C)NC(=O)C1CCC(n2c(NC(=O)c3ccc(F)cc3)nc3ccc(CN4CCC(C(C)(C)O)CC4)cc32)CC1` (configuration not stated) [Belizatinib (TSR-011)]: 1.09 °C; for `COc1ccc(-c2ccc3ncc4c(c3c2)n(-c2ccc(N3CCNCC3)c(C(F)(F)F)c2)c(=O)n4C)cn1`: 0.61 °C.
Turning to `CN1CCN(c2ccc3nc(-c4c(N)c5c(F)cccc5[nH]c4=O)[nH]c3c2)CC1` [Dovitinib (TKI-258, CHIR-258)], the “thermal shift delta Tm” value stood at 4.19 °C.
In the case of `NC(=O)c1ccc2nc(-c3ccc(Oc4ccc(Cl)cc4)cc3)[nH]c2c1` [Chk2 Inhibitor II (BML-277)] it was 0.3 °C; in that of `CC1(C)OCCn2c1nc1c(N3CCOCC3)nc(-c3cnc(N)nc3)nc12`, 0.19 °C.
The same measure for `C=CC(=O)Nc1cccc(Nc2nc(Nc3ccc(OCCOC)cc3)ncc2F)c1`: 1.06 °C; for `NC(=O)c1cnc(N[C@@H]2CCCC[C@@H]2N)nc1Nc1cccc(-n2nccn2)c1`: 1.98 °C; for `CNC(=O)c1cc(Oc2ccc3nc(N[C@@H]4CCCC[C@H]4O)sc3c2)ccn1`: 0.15 °C.
In the case of `CCn1c2ccccc2c2cc(Nc3ccnc(NCCCN4CCOCC4)n3)ccc21` it was 0.11 °C.
`CCC(=O)Nc1cccc(Oc2nc(Nc3ccc(N4CCN(C)CC4)cc3OC)ncc2Cl)c1`: the “thermal shift delta Tm” value is 0.56 °C.
The same measure for `CN1CCN(c2nc(C3=C(c4c[nH]c5ccccc45)C(=O)NC3=O)c3ccccc3n2)CC1` [Sotrastaurin]: 0.49 °C; for `C=CCc1ccc(O)c(-c2ccc(O)c(CC=C)c2)c1` [Honokiol]: 0.52 °C.
